This passage reports log2 fold change results from the supplement of paper PMC10849652.

About 7,900 targets were measured; listed, in parts, are those with a hit and a random draw of the rest. About 0.6% of all pairs of compound and target were hits. Values without a mark were called inactive.

Holding throughout (assay): log2 fold change, soluble protein after heating vs DMSO (PISA); higher = thermal stabilisation; K562 cells, 10 uM, 30 min; active = over 0.2 and 3.5 SD of the protein, either way, in both replicates (recomputed)
Compound in assay [1]: CC1=C(C=C(C=C1)NC(=O)C2=CC(=CC=C2)C(C)(C)C#N)NC3=CC4=C(C=C3)N=CN(C4=O)C
In outline:
(§1)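 K562 cells (2×10^6 cells/mL) were treated with 10 μM compound for 30 min, and aliquots were heated for 3 min over 48°C-58°C. Pooled aliquots were extracted in PBS with 0.5% NP-40 at 4°C, and the supernatant after 21,000xg for 90 min was measured by TMTpro 16plex LC-MS/MS with channel sums equalised. Reported thermal stability, relative to control samples and from duplicates, is a log2 fold change.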

Compound in assay [2]: CC1=C(C=C(C=C1)NC(=O)C2=CC(=CC=C2)N(C)C)NC(=O)C3=CC=C(C=C3)O
In outline:
as §1

Compound in assay [3]: CC1=CC=C(C=C1)SC2=C3C=C(SC3=CN=C2)C(=O)N
In outline: as §1

Compound in assay [4]: CC1=NC(=CC=C1)C2=C(N=C(N2)C(C)(C)C)C3=CC4=NC=CN=C4C=C3
In short, it runs like this:
as §1

Compound in another assay: CCCCN(Cc1ccc(C(=O)NO)cc1)C(=O)Nc1ccccc1 [Nexturastat A]
In short, it runs like this: as §1

Compound in a further assay: CCCS(=O)(=O)Nc1ccc(F)c(C(=O)c2c[nH]c3ncc(-c4ccc(Cl)cc4)cc23)c1F [vemurafenib]
In short, it runs like this: as §1

Compound in assay [5]: CCCS(=O)(=O)Nc1ccc(F)c(C(=O)c2c[nH]c3ncc(Cl)cc23)c1F
In short, it runs like this:
as §1

Compound in assay [6]: CCCc1cc(C)[nH]c(=O)c1CNC(=O)c1cc(-c2ccnc(N3CCN(C)CC3)c2)cc2c1cnn2C(C)C
In outline: as §1

Compound in another assay: CCN(CC)Cc1ccc2cc(COC(=O)Nc3ccc(C(=O)NO)cc3)ccc2c1 [givinostat]
In outline:
as §1

Compound in another assay: CCN(CCCOc1ccc2c(Nc3cc(CC(=O)Nc4cccc(F)c4)[nH]n3)ncnc2c1)CCOP(=O)(O)O [barasertib]
In short, it runs like this: as §1

Sequence of UniProt P35611 (P35611 whole entry, looked up): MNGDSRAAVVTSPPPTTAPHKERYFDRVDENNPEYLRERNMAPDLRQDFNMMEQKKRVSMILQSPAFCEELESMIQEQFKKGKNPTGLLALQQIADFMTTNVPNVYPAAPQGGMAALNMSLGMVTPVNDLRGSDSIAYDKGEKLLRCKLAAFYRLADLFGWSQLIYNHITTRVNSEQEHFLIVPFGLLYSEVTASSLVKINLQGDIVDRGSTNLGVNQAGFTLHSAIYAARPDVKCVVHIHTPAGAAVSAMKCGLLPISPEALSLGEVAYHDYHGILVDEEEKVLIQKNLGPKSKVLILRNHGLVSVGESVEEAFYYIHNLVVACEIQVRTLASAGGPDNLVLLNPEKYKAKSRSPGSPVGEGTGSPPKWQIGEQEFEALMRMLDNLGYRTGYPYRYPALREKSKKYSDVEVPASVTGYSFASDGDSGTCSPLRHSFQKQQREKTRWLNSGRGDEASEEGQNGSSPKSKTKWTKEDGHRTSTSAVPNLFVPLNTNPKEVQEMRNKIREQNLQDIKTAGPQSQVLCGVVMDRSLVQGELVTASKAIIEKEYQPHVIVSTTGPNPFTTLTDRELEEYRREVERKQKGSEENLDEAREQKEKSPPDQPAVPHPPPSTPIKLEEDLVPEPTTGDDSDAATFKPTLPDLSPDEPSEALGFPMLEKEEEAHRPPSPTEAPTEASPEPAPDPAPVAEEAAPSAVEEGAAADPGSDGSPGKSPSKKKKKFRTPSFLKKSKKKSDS
Sequence of UniProt P30837 (P30837 whole entry, looked up): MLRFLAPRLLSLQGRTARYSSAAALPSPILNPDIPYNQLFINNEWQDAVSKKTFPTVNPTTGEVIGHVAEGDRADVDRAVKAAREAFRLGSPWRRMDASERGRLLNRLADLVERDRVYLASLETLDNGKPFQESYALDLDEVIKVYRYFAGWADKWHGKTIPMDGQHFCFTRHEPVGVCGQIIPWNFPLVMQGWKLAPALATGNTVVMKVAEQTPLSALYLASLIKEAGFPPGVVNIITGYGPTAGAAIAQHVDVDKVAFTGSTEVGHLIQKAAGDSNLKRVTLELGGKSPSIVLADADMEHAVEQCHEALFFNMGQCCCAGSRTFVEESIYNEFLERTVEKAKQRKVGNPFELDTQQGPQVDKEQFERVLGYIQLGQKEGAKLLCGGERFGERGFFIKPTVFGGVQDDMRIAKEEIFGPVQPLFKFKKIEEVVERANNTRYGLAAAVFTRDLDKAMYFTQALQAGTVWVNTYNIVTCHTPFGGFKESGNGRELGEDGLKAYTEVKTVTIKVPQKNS
Sequence of UniProt Q9Y3D8 (Q9Y3D8 whole entry, looked up): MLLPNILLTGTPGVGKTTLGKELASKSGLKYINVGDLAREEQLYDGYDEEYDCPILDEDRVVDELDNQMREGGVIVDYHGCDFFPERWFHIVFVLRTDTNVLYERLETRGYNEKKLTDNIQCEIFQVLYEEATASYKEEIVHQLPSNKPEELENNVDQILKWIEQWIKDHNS
Sequence of UniProt P31749 (P31749 whole entry, looked up): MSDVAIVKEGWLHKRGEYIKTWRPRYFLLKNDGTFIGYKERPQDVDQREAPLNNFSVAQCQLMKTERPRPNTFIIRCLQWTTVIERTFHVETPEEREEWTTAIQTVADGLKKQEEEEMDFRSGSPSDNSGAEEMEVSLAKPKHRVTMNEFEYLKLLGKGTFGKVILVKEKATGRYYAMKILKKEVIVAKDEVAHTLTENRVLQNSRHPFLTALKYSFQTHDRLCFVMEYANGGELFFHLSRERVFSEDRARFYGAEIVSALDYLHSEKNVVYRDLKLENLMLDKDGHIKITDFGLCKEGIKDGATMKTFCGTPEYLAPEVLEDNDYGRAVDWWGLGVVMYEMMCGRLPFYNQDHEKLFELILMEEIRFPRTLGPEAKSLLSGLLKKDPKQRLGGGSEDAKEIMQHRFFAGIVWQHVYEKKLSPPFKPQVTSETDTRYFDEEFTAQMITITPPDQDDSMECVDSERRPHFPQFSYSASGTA
Sequence of UniProt P33121 (P33121 whole entry, looked up): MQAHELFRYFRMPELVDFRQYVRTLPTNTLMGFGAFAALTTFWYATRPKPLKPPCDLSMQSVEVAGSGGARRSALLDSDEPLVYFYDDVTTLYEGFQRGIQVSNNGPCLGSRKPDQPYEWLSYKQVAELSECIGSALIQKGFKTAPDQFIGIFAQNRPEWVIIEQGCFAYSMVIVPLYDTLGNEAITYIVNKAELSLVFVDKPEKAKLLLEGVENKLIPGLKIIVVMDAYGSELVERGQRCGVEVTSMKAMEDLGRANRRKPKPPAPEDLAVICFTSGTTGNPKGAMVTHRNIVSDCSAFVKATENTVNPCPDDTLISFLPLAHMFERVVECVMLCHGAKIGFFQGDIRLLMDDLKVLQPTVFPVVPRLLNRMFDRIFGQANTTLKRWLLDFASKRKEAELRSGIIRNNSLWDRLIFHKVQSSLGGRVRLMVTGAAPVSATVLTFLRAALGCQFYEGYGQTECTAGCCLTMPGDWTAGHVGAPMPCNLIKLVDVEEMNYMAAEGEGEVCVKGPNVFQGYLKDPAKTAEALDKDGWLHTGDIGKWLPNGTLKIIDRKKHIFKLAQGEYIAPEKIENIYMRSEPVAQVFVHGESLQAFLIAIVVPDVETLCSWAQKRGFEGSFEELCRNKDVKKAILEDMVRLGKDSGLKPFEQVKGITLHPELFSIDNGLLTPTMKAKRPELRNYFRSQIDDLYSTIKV
Sequence of UniProt O00763 (O00763 whole entry, looked up): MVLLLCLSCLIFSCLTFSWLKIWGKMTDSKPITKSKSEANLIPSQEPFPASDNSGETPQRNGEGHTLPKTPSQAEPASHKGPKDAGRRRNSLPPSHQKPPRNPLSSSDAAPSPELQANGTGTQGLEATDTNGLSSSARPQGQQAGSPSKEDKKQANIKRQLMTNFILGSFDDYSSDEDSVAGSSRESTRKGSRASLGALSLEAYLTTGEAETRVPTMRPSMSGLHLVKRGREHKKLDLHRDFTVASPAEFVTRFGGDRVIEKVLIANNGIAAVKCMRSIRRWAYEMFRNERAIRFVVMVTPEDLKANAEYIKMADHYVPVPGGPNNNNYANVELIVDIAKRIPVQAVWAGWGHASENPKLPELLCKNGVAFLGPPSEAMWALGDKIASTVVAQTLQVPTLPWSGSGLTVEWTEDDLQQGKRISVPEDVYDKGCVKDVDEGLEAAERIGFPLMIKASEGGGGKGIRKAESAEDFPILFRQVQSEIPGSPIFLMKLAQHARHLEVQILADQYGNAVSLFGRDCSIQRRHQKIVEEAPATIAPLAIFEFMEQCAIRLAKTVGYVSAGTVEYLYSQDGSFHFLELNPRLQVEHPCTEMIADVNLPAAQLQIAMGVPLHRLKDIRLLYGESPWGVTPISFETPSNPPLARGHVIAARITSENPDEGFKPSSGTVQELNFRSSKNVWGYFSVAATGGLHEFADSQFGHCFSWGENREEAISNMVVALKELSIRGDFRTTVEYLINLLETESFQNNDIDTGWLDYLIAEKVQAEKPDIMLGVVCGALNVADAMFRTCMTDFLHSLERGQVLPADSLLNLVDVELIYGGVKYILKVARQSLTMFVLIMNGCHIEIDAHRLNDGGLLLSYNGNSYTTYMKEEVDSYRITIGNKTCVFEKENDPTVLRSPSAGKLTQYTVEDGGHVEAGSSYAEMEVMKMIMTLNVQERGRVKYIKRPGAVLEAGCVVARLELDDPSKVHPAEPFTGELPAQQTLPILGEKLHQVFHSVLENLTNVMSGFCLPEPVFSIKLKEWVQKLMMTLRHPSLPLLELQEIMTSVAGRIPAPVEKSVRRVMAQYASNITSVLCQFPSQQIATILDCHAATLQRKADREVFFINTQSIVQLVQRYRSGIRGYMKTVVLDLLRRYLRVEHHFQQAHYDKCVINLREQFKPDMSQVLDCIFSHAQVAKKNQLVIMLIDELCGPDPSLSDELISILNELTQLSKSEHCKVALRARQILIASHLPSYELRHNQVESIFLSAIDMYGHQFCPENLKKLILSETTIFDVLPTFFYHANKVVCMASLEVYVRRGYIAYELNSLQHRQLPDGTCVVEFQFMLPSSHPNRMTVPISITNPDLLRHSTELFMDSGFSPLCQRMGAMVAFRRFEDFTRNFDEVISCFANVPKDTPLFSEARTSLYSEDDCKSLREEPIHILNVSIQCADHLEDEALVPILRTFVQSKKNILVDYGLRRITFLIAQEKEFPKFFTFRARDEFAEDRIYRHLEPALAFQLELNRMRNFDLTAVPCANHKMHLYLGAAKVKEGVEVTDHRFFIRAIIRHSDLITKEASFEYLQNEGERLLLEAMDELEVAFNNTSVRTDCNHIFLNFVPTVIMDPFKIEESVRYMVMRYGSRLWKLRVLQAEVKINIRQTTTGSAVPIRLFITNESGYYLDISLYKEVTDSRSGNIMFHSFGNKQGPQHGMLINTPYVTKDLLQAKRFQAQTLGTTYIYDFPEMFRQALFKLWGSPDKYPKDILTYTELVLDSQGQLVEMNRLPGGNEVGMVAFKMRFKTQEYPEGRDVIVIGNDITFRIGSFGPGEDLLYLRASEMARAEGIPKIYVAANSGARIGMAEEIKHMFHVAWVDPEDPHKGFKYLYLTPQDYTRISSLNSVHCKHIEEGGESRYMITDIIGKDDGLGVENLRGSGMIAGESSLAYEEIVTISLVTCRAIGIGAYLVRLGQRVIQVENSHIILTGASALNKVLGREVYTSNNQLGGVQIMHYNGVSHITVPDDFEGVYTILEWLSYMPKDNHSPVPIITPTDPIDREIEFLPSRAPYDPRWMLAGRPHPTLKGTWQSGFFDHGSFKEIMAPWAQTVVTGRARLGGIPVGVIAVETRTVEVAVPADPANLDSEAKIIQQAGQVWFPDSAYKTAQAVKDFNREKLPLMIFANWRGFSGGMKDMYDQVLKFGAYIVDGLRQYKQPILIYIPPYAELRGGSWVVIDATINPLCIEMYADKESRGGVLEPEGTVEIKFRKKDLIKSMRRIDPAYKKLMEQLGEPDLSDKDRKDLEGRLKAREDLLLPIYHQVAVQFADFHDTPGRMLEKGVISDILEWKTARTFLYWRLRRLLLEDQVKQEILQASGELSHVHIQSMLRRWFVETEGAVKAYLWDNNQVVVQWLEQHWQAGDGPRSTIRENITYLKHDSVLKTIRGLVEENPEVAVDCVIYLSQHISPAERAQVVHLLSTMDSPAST

Turning to ATG9A (UniProt Q7Z3C6), the log2 fold change in assay [1] is -0.019; in assay [2], -0.017; in assay [3], 0.038; in [4] it was 0.008; with Nexturastat A, -0.018; with vemurafenib, -0.006. Besides, the log2 fold change in [5] is 0.019; in [6], 0.007; with givinostat, 0.019; with barasertib it was 0.045.

Consider ACACB (UniProt O00763), for which the log2 fold change in assay [1] is -0.037; in assay [2], 0.01; in assay [3], 0.006; in [4] it was -0.065; in the assay with Nexturastat A, 0.344; in the assay with vemurafenib, 0.108. Further, the log2 fold change in assay [5] was 0.012; in assay [6], 0.152; with givinostat, 0.149; with barasertib, 0.06.

Turning to ARL3 (UniProt P36405), the log2 fold change in assay [1] was -0.016; in assay [2] it was 0.018; in assay [3] it was 0.016; in assay [4], 0.025; with Nexturastat A, -0.063; with vemurafenib, 0.002. Also, the log2 fold change is 0.059 in assay [5], -0.033 in assay [6], 0.005 with givinostat and -0.022 with barasertib.

Take APAF1 (UniProt O14727): the log2 fold change in assay [1] was 0.023; in assay [2] it was 0.014; in assay [3] it was -0.003; in [4] it was -0.125; with Nexturastat A, 0.056; with vemurafenib, -0.006. Further, the results for the log2 fold change (in assay [5]; in assay [6]; in the assay with givinostat) were -0.068, -0.1 and 0.395 (active), respectively.

As to ADD1 isoform 3 (UniProt P35611), the log2 fold change in assay [1] was -0.015; in assay [2], -0.031; in [3], -0.026; in [4] it was 0.015; with Nexturastat A it was 0.025; with vemurafenib it was -0.059. Moreover, the log2 fold change in assay [5] is 0.013; in assay [6] it was -0.025; in the assay with givinostat, -0.015; in the assay with barasertib, -0.022.

As for ARF4 (UniProt P18085), the log2 fold change was 0.022 in assay [1]; -0.014 in [2]; 0 in assay [3]; 0.012 in [4]; -0.095 with Nexturastat A; 0.02 with vemurafenib. For the same target, the log2 fold change in [5] was 0.022; in assay [6], 0.023; with givinostat, 0.016; in the assay with barasertib, 0.048.

As to ATP9B (UniProt O43861), the log2 fold change in assay [1] was -0.185; in assay [2], -0.007; in assay [3], -0.054; in assay [4], 0.061; with Nexturastat A, 0.013; with vemurafenib it was -0.05. Further, the log2 fold change in [5] was 0.01; in assay [6] it was -0.03; in the assay with givinostat it was 0.085; with barasertib it was 0.013.

For ABCB6 (UniProt Q9NP58), the log2 fold change is 0.085 in [1]; -0.084 in assay [2]; 0.019 in [3]; 0.019 in assay [4]; 0.001 in the assay with Nexturastat A; 0.073 in the assay with vemurafenib. In addition, the log2 fold change in [5] was -0.022; in assay [6] it was -0.041; with givinostat, -0.002; with barasertib it was 0.008.

As for ACSL1 (UniProt P33121), the log2 fold change was 0.01 in [1]; 0.01 in assay [2]; 0.031 in assay [3]; 0.056 in assay [4]; -0.115 in the assay with Nexturastat A; -0.021 in the assay with vemurafenib. For the same target, the log2 fold change is 0.041 in assay [5], -0.018 in assay [6], -0.034 with givinostat and -0.002 with barasertib.

On to AKT1 (UniProt P31749), for which the log2 fold change is 0.118 in [1]; -0.105 in assay [2]; -0.035 in assay [3]; 0.019 in assay [4]; 0.145 with Nexturastat A; -0.227 with vemurafenib. For the same target, the log2 fold change in assay [5] is 0.008; in assay [6] it was 0.049; with givinostat, 0.133; with barasertib, -0.03.

In the case of ALDH1B1 (UniProt P30837), the log2 fold change in assay [1] was 0.054; in [2], 0.008; in assay [3] it was 0.128; in assay [4], 0.017; with Nexturastat A, -0.104; in the assay with vemurafenib, 0.011. Also, the log2 fold change was 0.032 in assay [5], -0.016 in assay [6], 0.032 in the assay with givinostat and -0.001 with barasertib.

As for ACSL5 isoform 3 (UniProt Q9ULC5), the log2 fold change in [1] is 0.106; in assay [2], 0.061; in [3], -0.025; in [4], 0.088; in the assay with Nexturastat A, -0.009; with vemurafenib it was 0.001. Besides, the log2 fold change in assay [5] was 0.083; in [6], -0.019; with givinostat, -0.023; with barasertib, 0.013.

In the case of AK6 (UniProt Q9Y3D8), the log2 fold change in assay [1] is 0.02; in [2], -0.04; in assay [3], 0.012; in assay [4] it was 0.032; in the assay with Nexturastat A it was -0.056; with vemurafenib, 0.1. In addition, the log2 fold change was 0.053 in [5], 0.076 in assay [6], 0.083 with givinostat and 0.138 with barasertib.

Take ARL6IP4 (UniProt Q66PJ3): the log2 fold change is -0.048 in assay [1]; 0.016 in [2]; -0.005 in assay [3]; 0 in assay [4]; 0.001 with Nexturastat A; -0.07 with vemurafenib. The log2 fold change in assay [5] is -0.019; in [6], -0.038; with givinostat, 0.005; in the assay with barasertib it was -0.01.

Turning to AIP (UniProt O00170), the log2 fold change was 0.014 in assay [1]; -0.074 in [2]; 0.032 in assay [3]; 0.07 in assay [4]; -0.07 in the assay with Nexturastat A; 0.071 in the assay with vemurafenib. Moreover, the log2 fold change in assay [5] was 0.088; in assay [6], 0.065; in the assay with givinostat, 0.043; in the assay with barasertib it was 0.031.
